From PubChem BioAssay (EPA / NIEHS) come the findings set out here.

In assay [1] the test system is DIO1 (gene 1733). Briefly: CCTE_GLTED_hDIO1: CCTE's human Deiodinase 1 (DIO1) Inhibition Assay, Great Lakes Toxicology and Ecology Division (GLTED) Lab (AID 2283987; active = hit-call score of the fitted dose curve at least 0.9, where 1 is the maximum;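 also: isolated human DIO1 enzyme in a cell-free setup rather than cells; enzyme activity read as free iodide liberated from substrate via Sandell-Kolthoff colorimetry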). In outline:
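Cell-free human DIO1 enzyme was incubated with test chemical for 3 h, and iodide released from substrate was measured by Sandell-Kolthoff absorbance. Loss of signal versus DMSO baseline indicated inhibition; plates were run in triplicate.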

Assay [2] can be described thus: CCTE_Harrill_HTTr_Viability_MCF7: CCTE's 6-hour Cell Viability Assessment for the High-Throughput Transcriptomics (HTTr) Platform, in MCF-7 cells cultured in DMEM + 10% fetal bovine serum, Harrill Lab (AID 2284010). In a few lines:
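Eight-point concentration series, six-hour exposure. Propidium iodide exclusion imaged to assess membrane integrity as a cytotoxicity readout; bidirectional fitting was done with DMSO as negative control and activity baseline.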

Assay [3] is described as follows: CCTE_Harrill_HTTr_Apoptosis_MCF7: CCTE's 6-hour Apoptosis Assessment for the High-Throughput Transcriptomics (HTTr) Platform, in MCF-7 cells cultured in DMEM + 10% fetal bovine serum, Harrill Lab (AID 2284011). In outline: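 MCF-7 cells in DMEM + 10% fetal bovine serum were exposed to chemicals for 6 hours over an eight-point dilution series. Caspase-3/7 activation was imaged by high content imaging with CellEvent Caspase 3/7 Green; bidirectional fitting used DMSO as baseline.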

Assay [4] is described as follows: CCTE_Harrill_HTTr_CellCount_MCF7: CCTE's Cell Proliferation Assessment for the High-Throughput Transcriptomics (HTTr) Platform, Harrill Lab (AID 2284012; active = hit-call score of the fitted dose curve at least 0.9, where 1 is the maximum;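 also: count of Hoechst-stained nuclei per well by high-content imaging in MCF-7 cells; cells exposed to compound for six hours; intended direction is loss of nuclei count meaning fewer cells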). In outline:
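For this full-screen endpoint, MCF-7 cultures received eight compound dilutions for six hours. Well nuclei counts from Hoechst imaging were analyzed relative to DMSO.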

A short description of assay [5]: CCTE_Harrill_HTTr_Viability_PRF_DMEM_24hr: (Pilot) CCTE's 24-hour Cell Viability Assessment for the High-Throughput Transcriptomics (HTTr) Platform, in MCF-7 cells cultured in phenol red-free DMEM + 10% charcoal-stripped fetal bovine serum, Harrill Lab (AID 2283980). In outline: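 Propidium iodide exclusion imaged at 24 h after dosing scores viability; cells were MCF-7 grown in phenol red-free DMEM plus 10% charcoal-stripped serum, tested in eight concentrations, fitted in both directions against DMSO.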

Assay [6] in a line: CCTE_Harrill_HTTr_Apoptosis_DMEM_6hr: (Pilot) CCTE's 6-hour Apoptosis Assessment for the High-Throughput Transcriptomics (HTTr) Platform, in MCF-7 cells cultured in DMEM + 10% fetal bovine serum, Harrill Lab (AID 2283981). In outline:
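MCF-7 cells grown in DMEM + 10% FBS were exposed for 6 hours to an eight-point dilution series. CellEvent Caspase 3/7 Green signal was imaged; activity fitted bidirectionally against DMSO.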

Assay [7] in a line: CCTE_Harrill_HTTr_Apoptosis_DMEM_12hr: (Pilot) CCTE's 12-hour Apoptosis Assessment for the High-Throughput Transcriptomics (HTTr) Platform, in MCF-7 cells cultured in DMEM + 10% fetal bovine serum, Harrill Lab (AID 2283982). In a few lines:
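Caspase-3/7 activity was measured by high-content imaging (CellEvent Caspase 3/7 Green) after a 12-hour exposure of MCF-7 cells grown in DMEM with 10% FBS. Eight-point concentration series, fitted bidirectionally against vehicle.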

The nature of assay [8]: CCTE_Harrill_HTTr_Apoptosis_DMEM_24hr: (Pilot) CCTE's 24-hour Apoptosis Assessment for the High-Throughput Transcriptomics (HTTr) Platform, in MCF-7 cells cultured in DMEM + 10% fetal bovine serum, Harrill Lab (AID 2283983). In outline:
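Caspase-3/7 activity read by high-content imaging (CellEvent Green reagent) 24 h after dosing. MCF-7 cells grown in DMEM with 10% FBS received an eight-point concentration series; fits were bidirectional versus DMSO.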

A short description of assay [9]: CCTE_Harrill_HTTr_Apoptosis_PRF_DMEM_6hr: (Pilot) CCTE's 6-hour Apoptosis Assessment for the High-Throughput Transcriptomics (HTTr) Platform, in MCF-7 cells cultured phenol red-free DMEM + 10% charcoal-stripped fetal bovine serum, Harrill Lab (AID 2283984). In a few lines: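 Caspase-3/7 activity (CellEvent Green) read by high-content imaging 6 h after dosing, eight concentrations. Cells: MCF-7, phenol red-free DMEM with 10% charcoal-stripped serum. Curves fit both directions against DMSO.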

The nature of assay [10]: CCTE_Harrill_HTTr_Apoptosis_PRF_DMEM_24hr: (Pilot) CCTE's 24-hour Apoptosis Assessment for the High-Throughput Transcriptomics (HTTr) Platform, in MCF-7 cells cultured in phenol red-free DMEM + 10% charcoal-stripped fetal bovine serum, Harrill Lab (AID 2283986). In a few lines:
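Eight concentrations tested for 24 h on MCF-7 grown in charcoal-stripped serum, phenol red-free DMEM. High content imaging of CellEvent Caspase 3/7 Green signal gives apoptosis read-out, fitted both ways relative to DMSO.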

In assay [11] the target is Nucleoli Translocation, AR (gene 367) (UniProt P10275). Briefly: UPITT_HCI_U2OS_AR_TIF2_Nucleoli_Antagonist: University of Pittsburgh U2OS Androgen Receptor-Transcriptional Intermediary Factor 2 (AR-TIF2) Antagonism High Content Imaging Assay for Nucleoli Translocation (AID 2283997; active = hit-call score of the fitted dose curve at least 0.9, where 1 is the maximum). In a few lines: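 An antagonist-mode imaging screen: engineered U2OS (AR-RFP, TIF2-GFP) exposed to 20 uM compound, 0.2% DMSO. Activity reflects nucleolar red fluorescence change relative to DHT baseline.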
Sequence of Nucleoli Translocation, AR (gene 367) (P10275 whole entry, looked up): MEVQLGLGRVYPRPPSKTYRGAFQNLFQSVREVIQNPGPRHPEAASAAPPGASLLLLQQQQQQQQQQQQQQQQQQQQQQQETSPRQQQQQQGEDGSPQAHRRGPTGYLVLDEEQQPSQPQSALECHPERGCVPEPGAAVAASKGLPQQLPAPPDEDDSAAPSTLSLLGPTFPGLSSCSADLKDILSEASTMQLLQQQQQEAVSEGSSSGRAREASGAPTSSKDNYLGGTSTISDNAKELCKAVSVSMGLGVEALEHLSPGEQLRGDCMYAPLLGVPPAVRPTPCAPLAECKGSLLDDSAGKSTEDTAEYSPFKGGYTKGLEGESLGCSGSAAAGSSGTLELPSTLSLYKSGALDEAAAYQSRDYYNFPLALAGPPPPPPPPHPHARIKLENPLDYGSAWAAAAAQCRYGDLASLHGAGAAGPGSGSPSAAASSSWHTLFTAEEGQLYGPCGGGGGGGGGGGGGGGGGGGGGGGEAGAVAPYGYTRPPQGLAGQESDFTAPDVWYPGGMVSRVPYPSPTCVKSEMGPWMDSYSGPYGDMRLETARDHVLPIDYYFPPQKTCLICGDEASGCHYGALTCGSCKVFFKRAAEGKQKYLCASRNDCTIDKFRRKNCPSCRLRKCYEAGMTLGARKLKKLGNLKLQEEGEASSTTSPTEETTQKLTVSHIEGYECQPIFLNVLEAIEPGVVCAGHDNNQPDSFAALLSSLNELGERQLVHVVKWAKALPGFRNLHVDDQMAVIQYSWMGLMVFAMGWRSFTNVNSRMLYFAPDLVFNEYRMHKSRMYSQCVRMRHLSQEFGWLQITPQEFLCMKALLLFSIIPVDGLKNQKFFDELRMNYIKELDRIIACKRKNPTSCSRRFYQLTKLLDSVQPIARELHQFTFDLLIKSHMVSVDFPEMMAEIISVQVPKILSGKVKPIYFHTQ

Assay [12] addresses Ratio of Nucleoli Translocation and Cytoplasm, AR (gene 367) (UniProt P10275). Put plainly: UPITT_HCI_U2OS_AR_TIF2_Nucleoli_Cytoplasm_Ratio_Antagonist: University of Pittsburgh U2OS Androgen Receptor-Transcriptional Intermediary Factor 2 (AR-TIF2) Antagonism High Content Imaging Assay for Ratio of Nucleoli Translocation and Cytoplasm (AID 2283999; active = hit-call score of the fitted dose curve at least 0.9, where 1 is the maximum;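 also: antagonists lower the DHT-driven ratio of nucleolar to cytoplasmic red signal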). In outline: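 This antagonist-mode endpoint tracks AR-RFP localisation, the nucleolus-to-cytoplasm intensity ratio, in TIF2-GFP-coexpressing U2OS cells. DMSO stays at or below 0.5%; testing spans 20 uM single-dose and 0.195–50 uM series, with DHT setting the activity baseline.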

Assay [13] has the same target. Briefly: UPITT_HCI_U2OS_AR_TIF2_Nucleoli_Cytoplasm_Ratio_Agonist: University of Pittsburgh U2OS Androgen Receptor-Transcriptional Intermediary Factor 2 (AR-TIF2) Agonism High Content Imaging Assay for Ratio of Nucleoli Translocation and Cytoplasm (AID 2284000; active = hit-call score of the fitted dose curve at least 0.9, where 1 is the maximum;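 also: hits raise the red nucleolar to cytoplasm ratio above vehicle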). In a few lines:
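Primary screen at 20 uM final (0.2% DMSO), then triplicate confirmation and dose-response from 0.195 to 50 uM final (0.5% DMSO). Cells: U2OS with AR-RFP and TIF2-GFP. Endpoint is the nucleoli/cytoplasm red-fluorescence ratio, gain-of-signal vs DMSO.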

Assay [14] in a line: CCTE_Simmons_MITO_basal_resp_rate: CCTE's HepG2 Seahorse XF Respirometric Screening Assay at Basal Respiratory State, Simmons Lab (AID 2284001). As to conditions: actives raise or lower the signal. In outline: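 Readout is oxygen consumption rate after test compound injection, measured by Seahorse XF in HepG2 cells. Seven concentrations from 125 nM up to 100 uM final are tested, and activity in either direction is fitted against DMSO.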

The nature of assay [15]: CCTE_Simmons_MITO_max_resp_rate: CCTE's HepG2 Seahorse XF Respirometric Screening Assay at Maximal Respiratory State [uncoupled], Simmons Lab (AID 2284002). Conditions: actives raise or lower the signal. In outline:
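HepG2 oxygen consumption was read on a Seahorse XF96 after FCCP uncoupler injection, following test compound injection; 7 concentrations, 125 nM–100 uM final, three biological replicates. Bidirectional fitting against DMSO vehicle baseline.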

The nature of assay [16]: CCTE_Simmons_MITO_inhib_resp_rate: CCTE's HepG2 Seahorse XF Respirometric Screening Assay at Inhibited Respiratory State [full ETC block], Simmons Lab (AID 2284006). As to conditions: actives raise or lower the signal. In a few lines: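 Test chemicals at seven final concentrations (125 nM–100 uM) in three biological replicates, with DMSO as vehicle. HepG2 oxygen consumption was then tracked on a Seahorse XF96 for 72 min through FCCP and rotenone/antimycin A phases, with the inhibited-phase rate as the endpoint.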

Assay [17] is described as follows: CCTE_Simmons_MITO_viability: CellTiter-Glo Viability Assessment for CCTE's HepG2 Seahorse XF Respirometric Screening Assay [post-hoc], Simmons Lab (AID 2284007; active = hit-call score of the fitted dose curve at least 0.9, where 1 is the maximum;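 as to AC50: cells exposed to chemical for 90 min before the ATP read; actives lower ATP signal relative to DMSO baseline meaning reduced viability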). In outline: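 Post-hoc viability check on the HepG2 respirometry plates: luciferase-based ATP signal measured once, after 90 min compound exposure spanning 125 nM–100 uM final. Activity was referenced to DMSO as baseline.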
On the technique in general: ATP-based viability assays read luminescence as a measure of living cells.

Assay [18] is described as follows: CCTE_Shafer_MEA_acute_spike_number: CCTE's Neural Acute Assay for Total Number of Spikes, Shafer Lab (AID 2284008).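 As to AC50: curve fitted for decrease in spike count so AC50 reflects inhibitors.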 In a few lines:
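Primary rat cortical neurons on 16-electrode MEA wells; on DIV 13 or 15, 40-min baseline then 40-min recording with compound (0.03-40 uM) at 37 C. Spikes detected at 8x rms noise; percent change versus baseline, DMSO as negative control.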

A short description of assay [19]: CCTE_Shafer_MEA_acute_firing_rate_mean: CCTE's Neural Acute Assay for Mean Firing Rate, Shafer Lab (AID 2284009).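 Also: analyzed for loss of signal so actives lower firing rate relative to DMSO.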 In outline:
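Spontaneous spiking of primary rat cortical networks, DIV 13/15, 37 C. Compound 0.03-40 uM, n ≥3 wells; 40 min baseline vs 40 min treated. Endpoint fitted in loss-of-signal direction against DMSO.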

The nature of assay [20]: CCTE_Shafer_MEA_acute_burst_number: CCTE's Neural Acute Assay for Single-Electrode Bursts, Shafer Lab (AID 2284013). In outline:
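Burst totals were derived with adaptive spike detection (8x rms threshold) on filtered signals from rat cortical cultures; change relative to pre-treatment baseline after 40-min compound exposure (0.03-40 uM) was fitted in the negative direction against DMSO.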

Inconclusive results are not listed. Activity calls are given as the source filed them. The calls were made as follows, unless noted: active = hit-call score of the fitted dose curve at least 0.9, where 1 is the maximum; inactive = score below 0.9.

Sequence of Ratio of Nucleoli Translocation and Cytoplasm, AR (gene 367) (P10275 whole entry, looked up): as above

As a reminder, the AC50 is the concentration at which the activity in the assay is half-maximal. On to `S=c1[nH]c2ccccc2s1`, for which the AC50 in [1] is 23.4 µM (active). The outcome in assay [2], in [3] and in assay [4] was inactive.

Turning to `CCN(CC)CCOc1ccc(C(=C(Cl)c2ccccc2)c2ccccc2)cc1`, the half-maximal activity concentration (AC50) in assay [5] was 50.3 µM (active); in [6] it was 81.1 µM (active); in [7] it was 83.4 µM (active); in assay [8] it was 66.2 µM (active); in assay [9], 79.6 µM (active); in assay [10] it was 68.3 µM (active). Besides, the AC50 in assay [1] was 70.7 µM (active); in assay [15] it was 91 µM (active); in [17] it was 84.2 µM (active); in assay [18], 2.58 µM (active); in assay [19], 2.62 µM (active); in [20], 2.68 µM (active). Also, the outcome in assay [11], in assay [12], in assay [13], in [14], in [16] and in assay [2] was inactive. For the same molecule, the outcome in assay [3] was inactive.

On to `CC(=O)O[C@]1(C(C)=O)CC[C@H]2[C@@H]3C=C(Cl)C4=CC(=O)[C@@H]5C[C@@H]5[C@]4(C)[C@H]3CC[C@@]21C`, for which the outcome in assay [5], in assay [6], in [7], in assay [8], in assay [9] and in assay [10] was inactive. The outcome in assay [16], in [2], in assay [3] and in assay [4] was inactive. Besides, the values for the half-maximal activity concentration (AC50) in assay [14], in assay [15] and in assay [17] were 29 µM (active), 28.1 µM (active) and 23 µM (active), respectively.

On to `Cc1cc(SC2=C(O)C[C@@](CCc3ccc(N)cc3)(C(C)C)OC2=O)c(C(C)(C)C)cc1CO`, for which the AC50 in assay [1] was 66.3 µM (active); in [20] it was 20 µM (active). The molecule was called inactive in assay [11], in assay [12], in [13], in assay [14], in assay [15] and in assay [16]. Further, the call in assay [17], in [18], in assay [19], in assay [2], in assay [3] and in assay [4] was inactive.

As to `C=CCCCCCCCCCCCC`, the molecule was called inactive in assay [11], in assay [12], in assay [2], in assay [3] and in [4].

With `O=C1OC(c2ccc(O)cc2)(c2ccc(O)cc2)c2ccccc21`, the concentration at half-maximal activity (AC50) in assay [11] is 86.2 µM (active); in [13], 77 µM (active); in assay [14], 32.6 µM (active); in assay [17] it was 9.92 µM (active). The result in assay [12], in [15], in assay [16], in [18], in [19] and in assay [2] was inactive. For the same molecule, the outcome in assay [3], in [4] and in [20] was inactive.

For `CSc1ccc(Oc2ccc(S(N)(=O)=O)cc2CN(C)C)cc1C`, the molecule was called inactive in assay [11], in assay [12], in [18], in assay [19], in [2] and in assay [3]. In addition, the molecule was classed as inactive in assay [4] and in assay [20]. The AC50 in assay [13] is 74.8 µM (active).
